These results are taken from PubChem BioAssay (NCI).

Several values for one entry are separate records, joined by “and”; a condition that tells them apart may be missing. Equal values may be shown once. About 83,000 compounds went through this panel and 20% of them were active in at least one assay; those are over-represented in the sample as a whole.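 Note: values are percent growth. 100 is the growth of untreated cells, values between 100 and 0 indicate rising inhibition; between -100 and 0 indicates cell death.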 Activity calls are given as the source filed them.

In one assay the test system is RPMI-8226 leukemia. Put plainly: NCI-60 one-dose screen, 48 h (100 = growth as untreated, 0 = no growth, -100 = all killed). Particulars: 10 µM. The procedure:
Growth inhibition of the RPMI-8226 human tumor cell line is measured as a screen for anti-cancer activity. Cells are grown in 96 well plates and exposed to the test compound for 48 hours. Compounds are tested at a single concentration, which is 10^-5 M for most compounds. The reported endpoint is percent growth (GI% or GIPRCNT), where numbers from 0 - 100% represent growth inhibition, and numbers from -100% - 0 represent cell death. For example, a value of 40 represents 60% growth inhibition. A value of 0 means no net growth occurred over the course of the experiment. A value of -40 indicates 40% of cells at the beginning of the experiment died by the end of the experiment. A value of -100 means all cells are dead at the end of the experiment.
NCI-60 Human Tumor Cell Lines Screen was performed using the standard one-dose NCI protocol, which is described in more detail at https://dtp.cancer.gov/discovery_development/nci-60/default.htm.
Compounds with GIPRCNT values below 10 were considered active. Activity score was based on GIPRCNT using the following formula: […]
Score is 0 for GIPRCNT values of 100 or above, 50 for GIPRCNT values of 0, and 100 for GIPRCNT values of -100.
In the case of `CC(=O)/C=C/c1ccc(OCc2ccc(C(C)(C)C)cc2)cc1`, the growth was 67.6% (inactive).

`CC(=O)/C=C/c1ccc(N(CCO)Cc2ccc(C(C)(C)C)cc2)cc1`: the growth was 84.7% (inactive).

The assay is the same for the next values; noted with them: 10 µM unless noted.
With `CCN1C(=O)/C(=c2\sc3n(c2=O)C2C(NN=3)N(CC)C(=O)N2CC)c2ccccc21` (stereo not given), the growth was 50.8% (inactive).

Consider `Cc1ccc(-c2nc3nc(-c4ccccc4)nc(N4CCN(S(=O)(=O)c5ccccc5)CC4)c3o2)cc1`, for which the growth was 105% (inactive).

Turning to `COCCn1cc(-c2csc(-c3cn(C)c4ccc(F)cc34)n2)c2cccnc21`, the growth is 67.7% (inactive).

For `O=C(NNC(=S)Nc1ccccc1)c1ccncc1`, the growth is 96.8% (inactive).

On to `Cn1cc(-c2nc3c(F)cc4[nH]ncc4c3c3c2CCCC3)c(C(F)F)n1`, for which the growth is 27.7% (inactive).

`O=C1/C(=C/c2cn(-c3ccccc3)nc2-c2ccccc2)SC(=S)N1c1ccccc1`: the growth is 107% (inactive).

Turning to `COC(=O)c1nc(-c2ccc(C)cc2)oc1Sc1ccc(C)cc1`, the growth is 81.4% (inactive).

Take `COc1ccc(CN2CCc3c(Cl)nc(N)nc3C2=O)c(OC)c1`: the growth is 12.7% [100 µM] (inactive).

With `Cc1ccc(-c2nc(C#N)c(S(=O)(=O)N(C)C)o2)cc1`, the growth was 84.3% (inactive).

Consider `Cc1nc2sc(C(=O)Nc3cccc(Cl)c3C)c(N)c2cc1C(O)c1ccccc1` (stereo not given), for which the growth was 8.08% (active).

For the molecule `CN1C(=O)/C(=C/c2ccc(C(=O)Nc3ncc(Cc4ccccc4Cl)s3)cc2)SC1=S`, the growth was 73.3% (inactive).

`C=C1C(=O)O[C@H]2[C@H]1CC/C(CNS(=O)(=O)c1ccc3ccccc3c1)=C\CC[C@@]1(C)O[C@@H]21`: the growth was -4.34% (active).

For the molecule `O=C1Nc2ccccc2/C1=C/c1cccn1CCCCCn1c2ccccc2c(=O)c2ccccc21`, the growth was 22.1% (inactive).

Consider `[Cu+].[NH-][C@H]1C[N-]C(=O)[C@H]([C@H]2CCN=C(N)N2)[N-]C(=O)/C(=C\NC(N)=O)[N-]C(=O)[C@H](CNC(=O)C[C@@H](N)CCCN)[N-]C(=O)[C@H](CO)[N-]C1=O`, for which the growth was 103% (inactive).

For `CCN1C(=O)N(c2ccccc2)C2NC(=S)N(/N=C/C=C/c3ccccc3)C21` (stereo not given), the growth is -20.1% (active).

With `COc1ccc(C(c2cc(OC)c(OC)c(OC)c2)n2ccnc2)cc1O` (stereo not given), the growth was 18.9% (inactive).

With `O=c1ccc2nc(-c3ccccn3)nn(-c3ccccc3)c-2c1`, the growth was 50.3% (inactive).

As for `Clc1ccc(Nc2nc(Nc3ccc(Cl)cc3)nc(Nc3ccc(-c4cc(-c5cccc(Cl)c5)on4)cc3)n2)cc1`, the growth was 87% (inactive).

On to `Cc1ccc(C(=O)N(CCCN)[C@@H](c2nc3cc(Cl)ccc3c(=O)n2Cc2ccccc2)C(C)C)cc1`, for which the growth is -36.6% (active).

As for `CCN(CC)CCCN1C(=O)c2c(c(C)c3c(oc4cc(OC)ccc43)c2C)C1=O`, the growth is 91.6% (inactive).

Turning to `CCOC(=O)N(O)c1ccc(/C=C/c2ccccc2)cc1`, the growth was 62.2% (inactive) and 49.3% (inactive).

Take `COC(=O)c1nc(-c2ccccc2)oc1S(=O)(=O)N(C)CCO`: the growth is 42.4% (inactive).

On to `N#Cc1c(N)nnn1Cc1cc(=O)oc2ccc(O)cc12`, for which the growth was 94.1% (inactive).

Consider `COc1cc(-c2nc3occn3c2-c2ccnc(NCCCNS(=O)(=O)c3ccc(O)cc3)n2)ccc1F`, for which the growth was 97% (inactive).

As for `Cc1oc2c(Cc3ccc(NC(=O)c4ccc(Cl)cc4)cc3)ncnc2c1C(=O)NO`, the growth was 92.4% (inactive).

Consider `CC1=C2[C@@H](CC1)[C@]1(C)O[C@@](C(C)C)(C[C@H]1OC(=O)CO)[C@H]2OC(=O)C1CC1c1ccccc1` (stereo not given in full), for which the growth was 88.8% (inactive).

As for `COc1cc(-c2nn(-c3cccc(NC(=O)CCN4CCN(C)CC4)c3)cc2-c2ccncc2)ccc1Cl`, the growth is 4.86% (active).

On to `COc1nc2ccc(C)cc2cc1/C=[N+](\[O-])c1ccccc1`, for which the growth was 69.1% (inactive).

As for `CN1CCN(c2ccc(Nc3ncc(C(N)=O)c(NCCCNC(=O)C4CCC4)n3)cc2)CC1`, the growth was 101% (inactive).

`O=C1OCC2=C1C(c1cccc([N+](=O)[O-])c1)c1cc3c(cc1N2CCO)CCC3` (stereo not given): the growth is 17% (inactive).

In the case of `OCCN1CCN(c2cc(-c3cccc(OC(F)(F)F)c3)nc3ccc(N4CCCC4)cc23)CC1`, the growth is 43.1% (inactive).

In the case of `CC1(C)C(N)=Nc2cc(OCCCN3Cc4ccc(OCCc5cn(CC(=O)N6CCC(CCN7CCCC7)CC6)nn5)cc4C3)c(OCC3CC3)cc21`, the growth is 88.8% (inactive).

In the case of `O=C(/C=C/c1cccs1)Nc1ncc(Cc2ccc(Cl)c(Cl)c2)s1`, the growth was 78.1% (inactive).

With `C=C(C)[C@@H]1CC[C@]2(C(=O)N3CCN(C)CC3)CC[C@]3(C)[C@H](CC[C@@H]4[C@@]5(C)CC(CCCNC(C)=O)(CCCNC(C)=O)[C@H](OC(C)=O)C(C)(C)[C@@H]5CC[C@]43C)[C@@H]12`, the growth is 75.5% (inactive).

As to `COc1cc(Cl)cc(-c2nn(C(=O)NS(=O)(=O)c3ccc(Cl)cc3)cc2-c2ccncc2)c1`, the growth is 77.2% (inactive).

Turning to `C=C[C@]1(C)C=C2CC[C@@H]3C(C)(C)C(=O)CC[C@@]3(C)[C@@H]2CC1`, the growth is 98.3% (inactive).

Still in this assay, the particulars now being: 100 µM.
Turning to `CC(=O)/C=C/c1ccc(OCc2ccc(C(C)(C)C)cc2)cc1`, the growth was 0.803% (active).

For the molecule `CC(=O)/C=C/c1ccc(N(CCO)Cc2ccc(C(C)(C)C)cc2)cc1`, the growth was -34.9% (active).
